# Whole data set: some 2,900 compounds, median “IRF Lucia reporter activity, fold change vs agonist alone” near 0.9, cut for the highest 2% near 2.8. The sample holds the highest values, similar compounds and a random draw of the others, so the mix is not that of the screen.
# Columns and labels:
# RAW-Dual [1] = experiment: IRF Lucia reporter activity, fold change vs agonist alone; higher = enhanced IRF activity; conditions: cytotoxicity flag (confluency mask): not cytotoxic, agonist: MPLA (TLR4) […]
# Summary of the method: (§1)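 RAW-Dual macrophages were seeded in DMEM at 50,000 cells/well in 384-well plates, given 50 nL of library stock by pin tool, and given a PRR agonist 1 h later. Plates were held at 37 °C, 5% CO2 for 20 hours, after which supernatant was read for IRF by QuantiLuc luminescence and for NF-κB by QuantiBlue absorbance at 620 nm. Reporter activity is expressed as fold change over wells that received agonist alone. A well was called cytotoxic when IncuCyte confluency fell below 70% of agonist controls in both mask sets.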
# RAW-Dual [2] = experiment: IRF Lucia reporter activity, fold change vs agonist alone; cytotoxicity flag (confluency mask): not cytotoxic; higher = enhanced IRF activity
# Summary of the method: as §1
# [3] = library stock concentration (final ~1000-fold dilution): 10 mM
# [4] = agonist: 3'3'-cGAMP (STING) 10 ug/mL
compound,measurement,setting,value
O=C(NOCCO)c1ccc2cncn2c1Nc1ccc(I)cc1F,IRF Lucia reporter activity,RAW-Dual [1]; [3],3.27
O=C(NOCC(O)CO)c1ccc(F)c(F)c1Nc1ccc(I)cc1F (stereo not drawn),IRF Lucia reporter activity,RAW-Dual [1]; [3],3.52
O=C(NOCC(O)CO)c1cc(Br)c(F)c(F)c1Nc1ccc(I)cc1F (stereo not drawn) (library stock concentration (final ~1000-fold dilution): 10 mM),IRF Lucia reporter activity,RAW-Dual [2]; [4],0.713
same,IRF Lucia reporter activity,RAW-Dual [2]; agonist: LPS (TLR4) 0.1 ug/mL,2.11
Cc1cc(C(=O)NOCCO)c(Nc2ccc(I)cc2F)n(C)c1=O,IRF Lucia reporter activity,RAW-Dual [1]; [3],2.81
O=C(NOCC1CC1)c1ccc(F)c(F)c1Nc1ccc(I)cc1Cl,IRF Lucia reporter activity,RAW-Dual [1]; [3],2.05
Cn1c(=O)c(F)c(Nc2ccc(I)cc2F)c2c(=O)n(CC(O)CO)cnc21 (stereo not drawn),IRF Lucia reporter activity,RAW-Dual [1]; [3],1.23
Br.Br.Br.Br.Br.Br.c1ccc(CNCc2ccc(CN3CCCNCCNCCCNCC3)cc2)nc1 (library stock concentration (final ~1000-fold dilution): 10 mM water),IRF Lucia reporter activity,RAW-Dual [2]; [4],1.07
same,IRF Lucia reporter activity,RAW-Dual [2]; agonist: LPS (TLR4) 0.1 ug/mL,0.886
Br.Br.Br.Br.Br.Br.c1ccc(CNCc2ccc(CN3CCCNCCNCCCNCC3)cc2)nc1,IRF Lucia reporter activity,RAW-Dual [1]; library stock concentration (final ~1000-fold dilution): 10 mM water,1.35
COc1cc2ccc(=O)oc2c(OC)c1O (library stock concentration (final ~1000-fold dilution): .1 mM),IRF Lucia reporter activity,RAW-Dual [2]; [4],1.07
same,IRF Lucia reporter activity,RAW-Dual [2]; agonist: LPS (TLR4) 0.1 ug/mL,0.255
NC1=NC2(c3cc(NC(=O)c4ccc(F)cn4)ccc3F)COCC2CS1 (stereo not drawn) (library stock concentration (final ~1000-fold dilution): 10 mM),IRF Lucia reporter activity,RAW-Dual [2]; [4],1.08
same,IRF Lucia reporter activity,RAW-Dual [2]; agonist: LPS (TLR4) 0.1 ug/mL,0.998
NC1=NC2(c3cc(NC(=O)c4ccc(F)cn4)ccc3F)COCC2CS1 (stereo not drawn),IRF Lucia reporter activity,RAW-Dual [1]; [3],1.04
Cn1cc(-c2cc3c(-c4ccc(CNC(=O)c5noc(C(C)(C)C)n5)c(F)c4)ncnc3[nH]2)cn1 (library stock concentration (final ~1000-fold dilution): 10 mM),IRF Lucia reporter activity,RAW-Dual [2]; [4],0.039
same,IRF Lucia reporter activity,RAW-Dual [2]; agonist: LPS (TLR4) 0.1 ug/mL,0.396
Cc1nnc(SCC2=C(C(=O)O)N3C(=O)C(NC(=O)Cn4cnnn4)C3SC2)s1 (stereo not drawn),IRF Lucia reporter activity,RAW-Dual [1]; [3],1.07
Cc1nnc(SCC2=C(C(=O)O)N3C(=O)C(NC(=O)Cn4cnnn4)C3SC2)s1 (stereo not drawn) (library stock concentration (final ~1000-fold dilution): 10 mM),IRF Lucia reporter activity,RAW-Dual [2]; [4],1.08
same,IRF Lucia reporter activity,RAW-Dual [2]; agonist: LPS (TLR4) 0.1 ug/mL,1.26
Cc1ccsc1C(=CCCN1CCCC(C(=O)O)C1)c1sccc1C (stereo not drawn),IRF Lucia reporter activity,RAW-Dual [1]; [3],1
Cc1ccsc1C(=CCCN1CCCC(C(=O)O)C1)c1sccc1C (stereo not drawn) (library stock concentration (final ~1000-fold dilution): 10 mM),IRF Lucia reporter activity,RAW-Dual [2]; [4],0.964
same,IRF Lucia reporter activity,RAW-Dual [2]; agonist: LPS (TLR4) 0.1 ug/mL,1.29
COC1CC2CCC(C)C(O)(O2)C(=O)C(=O)N2CCCCC2C(=O)OC(C(C)CC2CCC(O)C(OC)C2)CC(=O)C(C)C=C(C)C(O)C(OC)C(=O)C(C)CC(C)C=CC=CC=C1C (stereo not drawn) (library stock concentration (final ~1000-fold dilution): 10 mM),IRF Lucia reporter activity,RAW-Dual [2]; [4],1.05
same,IRF Lucia reporter activity,RAW-Dual [2]; agonist: LPS (TLR4) 0.1 ug/mL,2.09
COC1CC2CCC(C)C(O)(O2)C(=O)C(=O)N2CCCCC2C(=O)OC(C(C)CC2CCC(OCCO)C(OC)C2)CC(=O)C(C)C=C(C)C(O)C(OC)C(=O)C(C)CC(C)C=CC=CC=C1C (stereo not drawn) (library stock concentration (final ~1000-fold dilution): 10 mM),IRF Lucia reporter activity,RAW-Dual [2]; [4],1.28
same,IRF Lucia reporter activity,RAW-Dual [2]; agonist: LPS (TLR4) 0.1 ug/mL,2.63
COC1CC2CCC(C)C(O)(O2)C(=O)C(=O)N2CCCCC2C(=O)OC(C(C)CC2CCC(O)C(OC)C2)CC(=O)C(C)C=C(C)C(O)C(OC)C(=O)C(C)CC(C)C=CC=CC=C1C (stereo not drawn),IRF Lucia reporter activity,RAW-Dual [1]; [3],1.46
COC1CC2CCC(C)C(O)(O2)C(=O)C(=O)N2CCCCC2C(=O)OC(C(C)CC2CCC(O)C(OC)C2)CC(=O)C(C)C=C(C)C(O)C(OC)C(=O)C(C)CC(C)C=CC=CC=C1C (stereo not drawn) (library stock concentration (final ~1000-fold dilution): .1 mM),IRF Lucia reporter activity,RAW-Dual [2]; [4],0.922
same,IRF Lucia reporter activity,RAW-Dual [2]; agonist: LPS (TLR4) 0.1 ug/mL,0.698
CCC1/C=C(\C)CC(C)CC(OC)C2OC(O)(C(=O)C(=O)N3CCCCC3C(=O)OC(/C(C)=C/C3CCC(Cl)C(OC)C3)C(C)C(O)CC1=O)C(C)CC2OC (stereo not drawn),IRF Lucia reporter activity,RAW-Dual [1]; [3],1.02
CCC1/C=C(\C)CC(C)CC(OC)C2OC(O)(C(=O)C(=O)N3CCCCC3C(=O)OC(/C(C)=C/C3CCC(Cl)C(OC)C3)C(C)C(O)CC1=O)C(C)CC2OC (stereo not drawn) (library stock concentration (final ~1000-fold dilution): 10 mM),IRF Lucia reporter activity,RAW-Dual [2]; [4],0.715
same,IRF Lucia reporter activity,RAW-Dual [2]; agonist: LPS (TLR4) 0.1 ug/mL,1.66
COC1CC2CCC(C)C(O)(O2)C(=O)C(=O)N2CCCCC2C(=O)OC(C(C)CC2CCC(n3cnnn3)C(OC)C2)CC(=O)C(C)C=C(C)C(O)C(OC)C(=O)C(C)CC(C)C=CC=CC=C1C (stereo not drawn) (library stock concentration (final ~1000-fold dilution): 10 mM),IRF Lucia reporter activity,RAW-Dual [2]; [4],0.943
same,IRF Lucia reporter activity,RAW-Dual [2]; agonist: LPS (TLR4) 0.1 ug/mL,0.694
COC1CC2CCC(C)C(O)(O2)C(=O)C(=O)N2CCCCC2C(=O)OC(C(C)CC2CCC(OC(=O)C(C)(CO)CO)C(OC)C2)CC(=O)C(C)C=C(C)C(O)C(OC)C(=O)C(C)CC(C)C=CC=CC=C1C (stereo not drawn),IRF Lucia reporter activity,RAW-Dual [1]; [3],4.11
COC1CC2CCC(C)C(O)(O2)C(=O)C(=O)N2CCCCC2C(=O)OC(C(C)CC2CCC(OP(C)(C)=O)C(OC)C2)CC(=O)C(C)C=C(C)C(O)C(OC)C(=O)C(C)CC(C)C=CC=CC=C1C (stereo not drawn),IRF Lucia reporter activity,RAW-Dual [1]; [3],1.24
COC1CC2CCC(C)C(O)(O2)C(=O)C(=O)N2CCCCC2C(=O)OC(C(C)CC2CCC(OCCO)C(OC)C2)CC(=O)C(C)C=C(C)C(O)C(OC)C(=O)C(C)CC(C)C=CC=CC=C1C (stereo not drawn),IRF Lucia reporter activity,RAW-Dual [1]; [3],3.06
COC1CC2CCC(C)C(O)(O2)C(=O)C(=O)N2CCCCC2C(=O)OC(C(C)CC2CCC(n3cnnn3)C(OC)C2)CC(=O)C(C)C=C(C)C(O)C(OC)C(=O)C(C)CC(C)C=CC=CC=C1C (stereo not drawn),IRF Lucia reporter activity,RAW-Dual [1]; [3],0.832
COC1CC2CCC(C)C(O)(O2)C(=O)C(=O)N2CCCCC2C(=O)OC(C(C)CC2CCC(OP(C)(C)=O)C(OC)C2)CC(=O)C(C)C=C(C)C(O)C(OC)C(=O)C(C)CC(C)C=CC=CC=C1C (stereo not drawn) (library stock concentration (final ~1000-fold dilution): 10 mM),IRF Lucia reporter activity,RAW-Dual [2]; [4],1.03
same,IRF Lucia reporter activity,RAW-Dual [2]; agonist: LPS (TLR4) 0.1 ug/mL,1.6
COC1CC2CCC(C)C(O)(O2)C(=O)C(=O)N2CCCCC2C(=O)OC(C(C)CC2CCC(OC(=O)C(C)(CO)CO)C(OC)C2)CC(=O)C(C)C=C(C)C(O)C(OC)C(=O)C(C)CC(C)C=CC=CC=C1C (stereo not drawn) (library stock concentration (final ~1000-fold dilution): 10 mM),IRF Lucia reporter activity,RAW-Dual [2]; [4],0.69
same,IRF Lucia reporter activity,RAW-Dual [2]; agonist: LPS (TLR4) 0.1 ug/mL,2.98

# Source: the supplement of paper PMC10037445
